Records with an inconclusive call do not appear. A call without a number means that no potency is given here. A number with no mark means an inactive call. Active and inactive are the calls of the source. Calls follow the shape of the dose curve; as a rule, active = well fitted cell-killing curve with a large enough effect in the repeat runs; inconclusive = weak or mixed curves, or effect the other way; inactive = flat fitted curve, though single readings scatter.
Test: qHTS RealTime-Glo MT Cell Viability Assay in HEK293 cells - 32 hour (AID 1224868); also: top concentration of the series differs between compounds; nearly all actives have a fitted effect of over 50% in size
Conditions: RealTime-Glo luminescence; series mostly up to 76.8 µM
Source text: National Center for Advancing Translational Sciences [NCATS]
NIH Chemical Genomics Center [NCGC]
U.S. Environmental Protection Agency [EPA]
National Institutes of Environmental Health Sciences [NIEHS]
National Toxicology Program [NTP]
U.S. Food and Drug Administration [FDA]
Measure of cell viability is critical in the cell-base assay. Analysis of cell viability is necessary for the characterization of cell responses to cytotoxic drugs and environmental stress. A RealTime-Glo MT Cell Viability Assay to monitor cell viability in real time of continues cell culture during 40 hours of compound treatment was used to screen Tox21 10K library compounds in Hek293 cells. The RealTime-Glo MT Cell Viability Assay is a nonlytic, homogeneous, bioluminescent method to measure cell viability in real time using a simple, plate-based method. The assay involves adding NanoLuc luciferase and a cell-permeant prosubstrate to cells in culture. Viable cells reduce the proprietary prosubstrate to generate a substrate for NanoLuc luciferase. This substrate diffuses from cells into the surrounding culture medium, where it is rapidly used by the NanoLuc Enzyme to produce a luminescent signal. The signal correlates with the number of viable cells, making the assay well suited for cytotoxicity studies.
Tox21 Assay Protocol Summary:
The mixture of Hek293 cell suspension and reagents were dispensed at 600cells/6 ul/well in 1536-well tissue culture treated black solid bottom plates using a Multidrop dispenser. After the assay plates were incubated at a 37 C/5% CO2 incubator for 5 hours, 23 nL of compounds dissolved in DMSO, positive and negative controls was transferred to the assay plate by a pintool work station. The plates were incubated at 37 C for 40 hours. The luminescence intensity were measured at 0h, 8h, 16h, 24h, 32h and 40h time points using ViewLux plate reader during compound treatment.

Row | Compound | Potency | activity change, negative = cytotoxic
1 | CCOC(=O)CCCCCCCCC(=O)OCC | inactive | –
2 | CC(=O)N1CCN(c2ccc(O)cc2)CC1 | inactive | –
3 | CN=C(NC#N)NCCSCc1csc(N=C(N)N)n1 | inactive | –
4 | C=COCCOCCOC=C | inactive | –
5 | CC(C)c1ccccc1O | inactive | –
6 | NC(Cc1c[nH]c2ccccc12)C(=O)O (stereo not given) | inactive | –
7 | CO[Si](CCCS)(OC)OC | inactive | –
8 | NS(=O)(=O)c1ccccc1OC(F)(F)F | inactive | –
9 | C[C@@H]1C[C@H]2[C@@H]3C[C@H](F)C4=CC(=O)C=C[C@]4(C)[C@@]3(F)[C@@H](O)C[C@]2(C)[C@@]1(O)C(=O)CO | inactive | –
10 | CCC(=O)OCCC(C)CCC=C(C)C (stereo not given) | inactive | –
11 | CCCCCCCCCOCC1CO1 (stereo not given) | inactive | –
12 | Cc1cccc(NC(=S)N(C)C)c1 | inactive | –
13 | O=CO | – | 1.16% [at 6.97 µM]
14 | O=C1CC[C@H](C(=O)N2CCCCC2)N1 | inactive | –
15 | O=C(/C=C/c1ccccc1)NCCO | inactive | –
16 | O=c1[nH]c(=O)c2ccccc2o1 | inactive | –
17 | Nc1ccc(S(=O)(=O)Nc2ccccn2)cc1 | inactive | –
18 | CCN(CCO)c1cccc(C)c1 | inactive | –
19 | CN(C)CCOCCN(C)CCO | inactive | –
20 | CCN(Cc1cccc(S(=O)(=O)O)c1)c1ccccc1 | inactive | –

Row | Compound | Potency | activity change, negative = cytotoxic
21 | CCCOCCOCCOCCO | inactive | –
22 | CC(Cl)COP(=O)(OCC(C)Cl)OCC(C)Cl (stereo not given) | inactive | –
23 | CN[C@@H]1[C@H](O)[C@H](NC)[C@H]2O[C@@]3(O)C(=O)C[C@@H](C)O[C@H]3O[C@@H]2[C@H]1O | inactive | –
24 | O=C(O)/C=C/c1ccccc1 | inactive | –
25 | CCCC(C)CC (stereo not given) | inactive | –
26 | F[Si-2](F)(F)(F)(F)F | inactive | –
27 | CCCCCCCC[Si](OCC)(OCC)OCC | inactive | –
28 | CCCCCCCCCCC | inactive | –
29 | Cc1nc2ccccc2c(=O)o1 | inactive | –
30 | Nc1ccc(/C=C/c2ccc(N)cc2S(=O)(=O)O)c(S(=O)(=O)O)c1 | – | 0.295% [at 0.29 µM]
31 | CC(C)=CC(C)(C)C | inactive | –
32 | O=C(COCCOCCOCC(=O)Nc1c(I)cc(I)c(C(=O)O)c1I)Nc1c(I)cc(I)c(C(=O)O)c1I | inactive | –
33 | COc1cc2c3cc1Oc1cc(ccc1O)C[C@@H]1c4c(cc(OC)c(O)c4Oc4ccc(cc4)C[C@@H]3N(C)CC2)CC[N+]1(C)C | inactive | –
34 | CC(C)CCCC(C)CC=O (stereo not given) | inactive | –
35 | CCOC(=O)CC#N | inactive | –
36 | CCN(CCC#N)c1ccccc1 | inactive | –
37 | O=C1OC(=O)c2ccccc21 | inactive | –
38 | Nc1cc(Cl)cc(S(=O)(=O)O)c1O | inactive | –
39 | Cc1ccc(C(=O)C(=O)O)cc1C | inactive | –
40 | Cc1oc(=O)oc1CN1CCN(c2cc3c(cc2F)c(=O)c(C(=O)O)c2n3C(C)S2)CC1 (stereo not given) | inactive | –

From PubChem BioAssay (Tox21)
